Bioassay records deposited in PubChem BioAssay by National Center for Advancing Translational Sciences (NCATS).
TDP1 cell noCPT: qHTS for Inhibitors of human tyrosyl-DNA phosphodiesterase 1 (TDP1): qHTS in cells in absence of CPT; DT40 Tdp1-/- hTDP1 cells, no CPT, ATP luminescence, 48 h; Potency, µM (top dose mostly 46.2 µM), inactives show at the highest dose activity change, negative = growth inhibition, hits mostly inhibitors; 420,000 tested, 15% active; note: potency is the fitted concentration of half-maximal effect; nearly all actives have a fitted effect of over 55% in size
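Readout: luminescence from CellTiter-Glo after 30 min in the dark at RT. Cells: DT40 Tdp1-/- with stable hTDP1, 400/well. Exposure: compounds alone, ≥48 hr, 37 °C.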
HT1080-NT tox: kills 2HG-producing HT-1080-NT fibrosarcoma cells; 360,000 tested, 1.6% active; HT-1080-NT fibrosarcoma viability, CellTiter-Glo ATP luminescence, 48 h; Potency, µM (highest dose often 46.1 µM), without a hit: at the highest dose activity, negative = less viability, most hits filed as cytotoxic; AID 686970;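 note: NT is the 2HG producing partner of a matched IDH1 knockdown line; potency is the fitted concentration of half-maximal effect; 0% = DMSO-treated cells and -100% = media-only wells without cells; nearly all actives have a fitted effect of over 55% in size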
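HT-1080-NT; 750 cells/well; 5% FBS RPMI; 48 h compound, 37 degrees C; CellTiter-Glo luminescence; curve fitting and curve-class assignment.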
TDP1 cell CPT: growth inhibition of DT40 Tdp1-/-;hTDP1 cells with camptothecin (screen for TDP1 inhibitors); chicken DT40 Tdp1-/-;hTDP1 cells + 20 nM CPT, ATP luminescence, 48 h; Potency, µM (series often up to 46.2 µM), without a hit: top-dose activity change, negative = growth inhibition, hits mostly inhibitors; 420,000 tested, 12% active; AID 686979; note: potency is the fitted concentration of half-maximal effect; nearly all actives have a fitted effect of over 55% in size
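Cell growth measured by CellTiter-Glo luminescence after a minimum 48 h, 37 C compound exposure with 20 nM CPT in Tdp1-knockout DT40 cells stably expressing hTDP1, seeded 400/well; qHTS titration format.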
HT1080 IDH1KD tx: HT-1080 IDH1 knockdown cell toxicity (counter line). HT-1080 IDH1 knockdown viability, ATP luminescence, 48 h. Potency, µM (doses to about 46.1 µM), for inactives: at the top dose activity, negative = toxicity, hits mostly cytotoxic. 360,000 tested, 2% active. AID 686971;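 note: potency is the fitted concentration of half-maximal effect; 0% = DMSO wells and -100% = cell-free medium wells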
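CellTiter-Glo luminescence after 48 h compound exposure at 37 degrees C of IDH1-knockdown HT-1080 cells in 5% FBS RPMI. %Activity scaled between DMSO wells and cell-free media wells, with curves fitted and assigned curve classes.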
IL1B secr inh: inhibitors of inflammasome signaling (IL-1 beta secretion). THP-1 LPS/ATP IL-1B secretion, AlphaLISA, 16 h; stronger effect = lower value. activity change, % at 57.5 µM. 360,000 tested, 4.7% active; in the data active = activity change below about -50%; inconclusive = mostly about -30% to -49%
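THP-1 cells pretreated 1 hr with compounds (up to 57.5 uM final), then stimulated with LPS (250 ng/mL final) plus ATP (1.25 mM final); secreted IL-1B measured by AlphaLISA after 16 hr, decreased signal indicating inhibition.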
The depositor's hits bear a star; u = inconclusive; x = no result shown; ! = not active in a repeat. An excerpt weighted towards active compounds, which were near 19% of everything screened. Unless noted, calls come from the whole dose curve; as a rule, active = well fitted curve in the direction sought with a large enough effect; inconclusive = small, poorly fitted or top-dose-only effect, or another doubt; inactive = no such curve, though single readings can be large; an effect the other way counts as inactive or inconclusive. Unless noted, % is set by controls: 0 for no effect and ±100 for the full control effect.

SMILES	TDP1 cell noCPT	HT1080-NT tox	TDP1 cell CPT	HT1080 IDH1KD tx	IL1B secr inh
O=C(COc1ccc(Cl)cc1)N1CCN(Cc2ccc3c(c2)OCO3)CC1	u	28%	u	11%	-51*!
O=C(OCc1cc(=O)n2nc(C3CCCCC3)sc2n1)c1ccc(F)cc1	-28%	x	-3%	x	x
O=C(Nc1ccc(-n2cnnn2)cc1)c1cccc(S(=O)(=O)N2CCCC2)c1	0%	-4%	-3%	-5%	6
Cc1c(CCC(=O)N2CCC(C(=O)O)CC2)c(=O)oc2cc3oc4c(c3cc12)CCCC4	15µM*	-1%	u	-4%	-11
O=C(CCl)Nc1cc2[nH]c(=O)[nH]c2cc1Br	1.8µM*	10µM*	2.1µM*	6.5µM*	-101*
